Calls of active or inactive are those of the source. The calls were made as follows: active = hit-call score of the fitted dose curve at least 0.9, where 1 is the maximum; inactive = score below 0.9.

Conditions in all cases: mRNA level, 48 h; actives raise or lower the signal
Read-out in one assay: MYC, MYC (gene 4609)
Put plainly: LTEA_HepaRG_MYC: Life Technologies and Expression Analysis (LTEA) Assay for MYC using HepaRG (AID 2283518). Summed up:
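qRT-PCR read-out of MYC transcript (Fluidigm TaqMan, housekeeping-normalized) after 48 h chemical exposure of HepaRG cells; eight concentrations, top 100 uM, half-log steps. Bidirectional curve fitting against 0.5% DMSO vehicle baseline.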

Read-out in assay [1]: Paternally Expressed 10 (PEG10), PEG10 (gene 23089)
Put plainly: LTEA_HepaRG_PEG10: Life Technologies and Expression Analysis (LTEA) Assay for Paternally Expressed 10 (PEG10) using HepaRG (AID 2283520).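 As to AC50: differentiated HepaRG human liver cells in serum-free induction medium with 0.5% DMSO; PEG10 transcript by qRT-PCR normalised to ACTB GAPDH and POLR2A.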 Summed up:
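qRT-PCR read-out: PEG10 mRNA normalised to three housekeeping genes, fitted bidirectionally against 0.5% DMSO vehicle. HepaRG cells received test chemicals for 48 h in serum-free induction medium, 8 points, top 100 uM, half-log steps.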

Read-out in assay [2]: Nuclear factor NF-kappa-B p105 subunit (Homo sapiens) (UniProt P19838)
Put plainly: LTEA_HepaRG_NFKB1: Life Technologies and Expression Analysis (LTEA) Assay for Nuclear Factor Kappa B Subunit 1 (NFKB1) using HepaRG (AID 2283521).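 Also: differentiated human HepaRG liver cells in serum-free induction medium.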 Summed up:
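NFKB1 transcript was measured by TaqMan qRT-PCR on Fluidigm arrays, normalised to three housekeeping genes and fitted in both directions against 0.5% DMSO. HepaRG cells were dosed in duplicate for 48 h in serum-free induction medium, eight half-log steps from 100 uM.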

Read-out in assay [3]: Protein phosphatase 2A (PPP2R4), PTPA (gene 5524)
Briefly: LTEA_HepaRG_PPP2R4: Life Technologies and Expression Analysis (LTEA) Assay for Protein phosphatase 2A (PPP2R4) using HepaRG (AID 2283522). Summed up: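 HepaRG, 48 h exposure, 8-pt half-log series from 100 uM, 0.5% DMSO vehicle, duplicates. Readout: PPP2R4 mRNA, Fluidigm qRT-PCR, housekeeping-normalized. Bidirectional curve fit vs DMSO baseline.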

Read-out in assay [4]: Phosphatase and tensin (PTEN), PTEN (gene 5728)
Put plainly: LTEA_HepaRG_PTEN: Life Technologies and Expression Analysis (LTEA) Assay for Phosphatase and tensin (PTEN) using HepaRG (AID 2283523). The essentials:
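HepaRG, 48 h exposure, 8-pt half-log series from 100 uM top, 0.5% DMSO vehicle, duplicates. Readout: Fluidigm qRT-PCR of PTEN transcript; housekeeping normalization (ACTB, GAPDH, POLR2A). Gain or loss fitted relative to DMSO baseline.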

Read-out in assay [5]: solute carrier (SLC22A1), SLC22A1 (gene 6580)
Put plainly: LTEA_HepaRG_SLC22A1: Life Technologies and Expression Analysis (LTEA) Assay for solute carrier (SLC22A1) using HepaRG (AID 2283524).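 As to AC50: differentiated human HepaRG liver cells in serum-free induction medium.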 The essentials: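 qRT-PCR readout (TaqMan, Fluidigm arrays) of SLC22A1 transcript, normalized to three housekeeping genes; bidirectional curve fit relative to 0.5% DMSO vehicle. Differentiated human HepaRG cells, 48 h chemical exposure, top concentration 100 uM, half-log steps, eight points.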

Read-out in assay [6]: Pyruvate Dehydrogenase Kinase 4 (PDK4), PDK4 (gene 5166)
Briefly: LTEA_HepaRG_PDK4: Life Technologies and Expression Analysis (LTEA) Assay for Pyruvate Dehydrogenase Kinase 4 (PDK4) using HepaRG (AID 2283525). The essentials:
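HepaRG (human liver line), 48 h chemical exposure, 8-pt half-log CRC top 100 uM, 0.5% DMSO vehicle, duplicates. Readout: TaqMan qRT-PCR of PDK4 mRNA, housekeeping-normalized; gain/loss fit relative to DMSO baseline.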

Read-out in assay [7]: NAD(P)H dehydrogenase [quinone] 1 (NQO1), NQO1 (gene 1728)
Put plainly: LTEA_HepaRG_NQO1: Life Technologies and Expression Analysis (LTEA) Assay for NAD(P)H dehydrogenase [quinone] 1 (NQO1) using HepaRG (AID 2283526). The essentials: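 qRT-PCR read-out (Fluidigm TaqMan), normalized to three housekeeping genes, after 48 h chemical exposure of HepaRG cells. Concentrations: eight points, top 100 uM, half-log steps, 0.5% DMSO vehicle. Gain or loss of signal fitted relative to DMSO.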

Read-out in assay [8]: Nuclear factor erythroid 2-related factor 2 (Homo sapiens) (UniProt Q16236)
Briefly: LTEA_HepaRG_NFE2L2: Life Technologies and Expression Analysis (LTEA) Assay for Nuclear factor erythroid 2-related factor 2 (NFE2L2) Transcription Factor using HepaRG (AID 2283527). The essentials: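 HepaRG, 48 h dosing, 8-pt half-log series from 100 uM in 0.5% DMSO, duplicates. Read-out: NFE2L2 mRNA by qRT-PCR (ACTB/GAPDH/POLR2A normalization). Bidirectional curve fit vs DMSO baseline.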

Read-out in assay [9]: succinate dehydrogenase complex iron sulfur subunit B (SDHB), SDHB (gene 6390)
Put plainly: LTEA_HepaRG_SDHB: Life Technologies and Expression Analysis (LTEA) Assay for succinate dehydrogenase complex iron sulfur subunit B (SDHB) using HepaRG (AID 2283528). The essentials: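 SDHB transcript level read by TaqMan qRT-PCR, housekeeping-normalised (ACTB, GAPDH, POLR2A), after 48 h chemical treatment of plated HepaRG cells; eight concentrations top 100 uM, half-log steps, 0.5% DMSO, duplicates; fitted both directions against DMSO.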

Read-out in assay [10]: solute carrier (SLCO1B1), SLCO1B1 (gene 10599)
Put plainly: LTEA_HepaRG_SLCO1B1: Life Technologies and Expression Analysis (LTEA) Assay for solute carrier (SLCO1B1) using HepaRG (AID 2283530). The essentials: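 SLCO1B1 transcript read by qRT-PCR (Fluidigm arrays), normalized to three housekeeping genes, after 48 h chemical exposure of HepaRG cells; bidirectional concentration-response fitting versus 0.5% DMSO baseline. Eight-point half-log series, maximum 100 uM.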

Read-out in assay [11]: sulfotransferase 2A1 (SULT2A1), SULT2A1 (gene 6822)
Briefly: LTEA_HepaRG_SULT2A1: Life Technologies and Expression Analysis (LTEA) Assay for sulfotransferase 2A1 (SULT2A1) using HepaRG (AID 2283531). Summed up:
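HepaRG, 48 h chemical exposure, 8-pt half-log curve from 100 uM in 0.5% DMSO, duplicates. Readout: TaqMan qRT-PCR of SULT2A1 mRNA, housekeeping-normalized. Bidirectional fit vs DMSO baseline.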

Read-out in assay [12]: Transforming Growth Factor (TGFA), TGFA (gene 7039)
Briefly: LTEA_HepaRG_TGFA: Life Technologies and Expression Analysis (LTEA) Assay for Transforming Growth Factor (TGFA) using HepaRG (AID 2283532). Summed up:
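qRT-PCR read-out of TGFA transcript, normalized to three housekeeping genes, fitted bidirectionally against 0.5% DMSO baseline. Human HepaRG cultures received chemicals for 48 h at eight half-log concentrations, top 100 uM.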

Read-out in assay [13]: Tumor necrosis factor receptor 1 (TNFRSF1A), TNFRSF1A (gene 7132)
Briefly: LTEA_HepaRG_TNFRSF1A: Life Technologies and Expression Analysis (LTEA) Assay for Tumor necrosis factor receptor 1 (TNFRSF1A) using HepaRG (AID 2283535). The essentials:
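HepaRG, 48 h plating then 48 h chemical exposure, serum-free induction media; 8-pt CRC from 100 uM, half-log, 0.5% DMSO vehicle, duplicates. Readout: TaqMan qRT-PCR (Fluidigm), housekeeping-gene normalized; bidirectional fit vs DMSO.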

Read-out in assay [14]: Thyroid Hormone Responsive (THRSP), THRSP (gene 7069)
Put plainly: LTEA_HepaRG_THRSP: Life Technologies and Expression Analysis (LTEA) Assay for Thyroid Hormone Responsive (THRSP) using HepaRG (AID 2283536). Summed up: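 qRT-PCR read-out (Fluidigm TaqMan), housekeeping-normalized (ACTB/GAPDH/POLR2A). HepaRG, 48 h chemical exposure, 8-pt half-log series from 100 uM in 0.5% DMSO, duplicates. Bidirectional curve fit vs 0.5% DMSO baseline.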

Read-out in assay [15]: Cellular tumor antigen p53 (Homo sapiens) (UniProt P04637)
Put plainly: LTEA_HepaRG_TP53: Life Technologies and Expression Analysis (LTEA) Assay for Tumor Protein P53 (TP53) using HepaRG (AID 2283537). The essentials: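 TP53 transcript measured by qRT-PCR, normalized to three housekeeping genes, after 48 h treatment of human HepaRG cultures with chemicals from 100 uM downward in half-log steps (0.5% DMSO vehicle, serum-free induction medium). Up- or down-regulation fitted against DMSO.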

Read-out in assay [16]: Signal transducer and activator of transcription 3 (Homo sapiens) (UniProt P40763)
Put plainly: LTEA_HepaRG_STAT3: Life Technologies and Expression Analysis (LTEA) Assay for Signal transducer and activator of transcription (STAT3) using HepaRG (AID 2283529). Summed up:
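HepaRG, 48 h exposure, 8-pt half-log series (top 100 uM), 0.5% DMSO vehicle, duplicates. Readout: STAT3 transcript by Fluidigm qRT-PCR, housekeeping-normalized; bidirectional fit vs DMSO baseline.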

Read-out in assay [17]: Transforming Growth Factor (TGFB1), TGFB1 (gene 7040)
Briefly: LTEA_HepaRG_TGFB1: Life Technologies and Expression Analysis (LTEA) Assay for Transforming Growth Factor (TGFB1) Transporter using HepaRG (AID 2283533). The essentials: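 qRT-PCR readout of TGFB1 transcript in HepaRG lysates, normalized to three housekeeping genes; gain or loss of signal fitted relative to 0.5% DMSO vehicle. Exposure: 48 h, 8-point curve from 100 uM, duplicate wells.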

Chain of Cellular tumor antigen p53 (Homo sapiens) (P04637 whole entry, looked up): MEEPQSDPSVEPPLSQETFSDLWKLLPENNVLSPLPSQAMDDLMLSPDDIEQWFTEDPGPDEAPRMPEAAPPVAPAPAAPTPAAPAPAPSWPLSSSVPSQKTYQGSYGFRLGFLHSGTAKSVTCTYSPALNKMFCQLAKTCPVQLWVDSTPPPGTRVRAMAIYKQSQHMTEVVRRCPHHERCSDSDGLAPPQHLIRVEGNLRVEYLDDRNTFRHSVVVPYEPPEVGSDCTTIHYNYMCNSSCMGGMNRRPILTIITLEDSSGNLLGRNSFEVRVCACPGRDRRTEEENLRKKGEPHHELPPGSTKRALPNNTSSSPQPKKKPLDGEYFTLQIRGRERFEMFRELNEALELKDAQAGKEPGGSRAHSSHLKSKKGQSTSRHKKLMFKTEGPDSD
Chain of Nuclear factor erythroid 2-related factor 2 (Homo sapiens) (Q16236 whole entry, looked up): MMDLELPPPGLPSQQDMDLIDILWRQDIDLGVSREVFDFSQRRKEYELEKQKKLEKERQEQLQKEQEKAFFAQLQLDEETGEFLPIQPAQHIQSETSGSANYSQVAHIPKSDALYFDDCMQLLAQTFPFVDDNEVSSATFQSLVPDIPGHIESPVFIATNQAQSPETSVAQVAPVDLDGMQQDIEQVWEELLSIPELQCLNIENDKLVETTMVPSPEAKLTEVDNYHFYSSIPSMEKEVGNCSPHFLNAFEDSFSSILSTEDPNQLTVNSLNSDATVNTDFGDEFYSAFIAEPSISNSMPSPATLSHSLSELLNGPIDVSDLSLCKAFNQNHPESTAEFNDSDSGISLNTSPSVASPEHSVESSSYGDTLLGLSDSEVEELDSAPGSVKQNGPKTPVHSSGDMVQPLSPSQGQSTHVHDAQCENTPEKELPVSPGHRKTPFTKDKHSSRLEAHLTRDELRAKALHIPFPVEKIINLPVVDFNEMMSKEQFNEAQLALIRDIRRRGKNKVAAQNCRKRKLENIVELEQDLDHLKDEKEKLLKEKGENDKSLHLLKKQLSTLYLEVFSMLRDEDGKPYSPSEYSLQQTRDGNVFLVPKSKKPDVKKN
Chain of Signal transducer and activator of transcription 3 (Homo sapiens) (P40763 whole entry, looked up): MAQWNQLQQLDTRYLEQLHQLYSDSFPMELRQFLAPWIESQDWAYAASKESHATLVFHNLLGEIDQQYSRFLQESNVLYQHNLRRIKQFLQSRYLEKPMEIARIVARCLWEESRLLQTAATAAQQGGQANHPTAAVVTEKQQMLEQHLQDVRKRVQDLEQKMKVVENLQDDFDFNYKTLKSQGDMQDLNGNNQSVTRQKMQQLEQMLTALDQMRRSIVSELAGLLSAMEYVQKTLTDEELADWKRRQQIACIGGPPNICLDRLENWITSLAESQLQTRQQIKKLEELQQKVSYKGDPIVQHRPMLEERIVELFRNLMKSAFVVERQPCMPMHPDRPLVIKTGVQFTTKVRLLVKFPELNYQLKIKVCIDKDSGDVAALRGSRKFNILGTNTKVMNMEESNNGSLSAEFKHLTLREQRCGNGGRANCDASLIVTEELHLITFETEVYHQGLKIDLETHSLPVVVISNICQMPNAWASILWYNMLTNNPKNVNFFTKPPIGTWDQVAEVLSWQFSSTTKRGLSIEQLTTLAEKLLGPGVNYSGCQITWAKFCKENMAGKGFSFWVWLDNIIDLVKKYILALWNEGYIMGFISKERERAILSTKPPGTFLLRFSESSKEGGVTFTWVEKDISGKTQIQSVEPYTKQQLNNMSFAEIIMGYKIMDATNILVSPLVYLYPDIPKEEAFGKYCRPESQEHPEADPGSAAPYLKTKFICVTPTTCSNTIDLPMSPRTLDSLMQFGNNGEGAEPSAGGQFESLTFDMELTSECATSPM
Chain of Nuclear factor NF-kappa-B p105 subunit (Homo sapiens) (P19838 whole entry, looked up): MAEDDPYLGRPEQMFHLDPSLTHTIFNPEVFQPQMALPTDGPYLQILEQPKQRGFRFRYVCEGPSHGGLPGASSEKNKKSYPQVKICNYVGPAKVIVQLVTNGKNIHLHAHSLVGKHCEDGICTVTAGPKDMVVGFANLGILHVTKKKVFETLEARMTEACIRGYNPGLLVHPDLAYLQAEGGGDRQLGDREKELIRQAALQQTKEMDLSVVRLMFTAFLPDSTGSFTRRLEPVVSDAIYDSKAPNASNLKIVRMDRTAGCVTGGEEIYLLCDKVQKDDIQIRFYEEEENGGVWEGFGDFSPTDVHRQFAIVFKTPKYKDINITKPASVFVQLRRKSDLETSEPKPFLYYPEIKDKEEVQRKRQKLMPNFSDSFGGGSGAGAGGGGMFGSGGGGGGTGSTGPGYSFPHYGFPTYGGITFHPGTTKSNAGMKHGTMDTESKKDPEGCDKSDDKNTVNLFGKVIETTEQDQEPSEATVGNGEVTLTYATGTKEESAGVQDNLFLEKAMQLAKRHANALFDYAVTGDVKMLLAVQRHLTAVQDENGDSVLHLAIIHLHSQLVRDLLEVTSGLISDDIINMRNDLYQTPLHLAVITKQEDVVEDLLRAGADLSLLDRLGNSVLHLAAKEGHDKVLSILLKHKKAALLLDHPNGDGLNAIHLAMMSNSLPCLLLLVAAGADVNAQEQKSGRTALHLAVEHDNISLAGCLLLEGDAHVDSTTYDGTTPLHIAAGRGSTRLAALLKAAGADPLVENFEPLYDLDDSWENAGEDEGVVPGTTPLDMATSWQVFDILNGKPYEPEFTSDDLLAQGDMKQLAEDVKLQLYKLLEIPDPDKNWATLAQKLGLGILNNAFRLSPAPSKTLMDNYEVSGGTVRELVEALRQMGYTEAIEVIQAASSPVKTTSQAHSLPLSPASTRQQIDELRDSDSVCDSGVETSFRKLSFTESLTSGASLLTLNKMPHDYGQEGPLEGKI

Consider `C=CCC1=C(C)[C@@H](OC(=O)[C@@H]2[C@@H](C=C(C)C)C2(C)C)CC1=O`, for which the outcome in the assay with MYC, MYC (gene 4609) is “inactive”; in assay [2], “inactive”; in assay [3], “inactive”; in assay [4], “inactive”; in [6], “inactive”; in assay [7] it was “inactive”. Also, the outcome in [8], in assay [9], in assay [10], in [11], in assay [12] and in assay [13] was inactive. In addition, the compound was called inactive in [14] and in assay [15]. Moreover, the AC50 in assay [1] was 22.6 µM (active); in assay [5] it was 50 µM (active).

For the compound `CCNc1nc(Cl)nc(NCC)n1`, the outcome with MYC, MYC (gene 4609) is “inactive”; in [1] it was “inactive”; in [3], “inactive”; in [4], “inactive”; in [5] it was “inactive”; in assay [6], “inactive”. In addition, the call in [7], in assay [8], in assay [9], in [16], in [10] and in assay [12] was inactive. For the same compound, the outcome in [13], in [14] and in [15] was inactive.

Turning to `CC1=C(C(=O)Nc2ccccc2)SCCO1`, the outcome with MYC, MYC (gene 4609) was “inactive”; in assay [1], “inactive”; in assay [3], “inactive”; in assay [4], “inactive”; in assay [6], “inactive”; in [7], “inactive”. The call in [8], in assay [9], in [16], in assay [10], in assay [12] and in assay [17] was inactive. Also, the call in [13] and in [15] was inactive. The values for the concentration at half-maximal activity (AC50) in assay [5] and in assay [14] were 14.2 µM (active) and 17 µM (active), respectively.

For `COC(=O)C=C(C)OP(=O)(OC)OC`, the outcome in the assay with MYC, MYC (gene 4609) is “inactive”; in [1] it was “inactive”; in assay [3] it was “inactive”; in [4] it was “inactive”; in [5], “inactive”; in assay [6], “inactive”. Moreover, the outcome in assay [7], in assay [8], in [9], in assay [16], in assay [10] and in assay [11] was inactive. Also, the outcome in [12], in assay [13], in [14] and in assay [15] was inactive.

As a reminder, the AC50 is the concentration giving half of the maximal activity seen.

For the origin of these results see PubChem BioAssay (EPA / NIEHS).
